ROMK primary = modulators of human ROMK potassium channel. P48048. Tet-inducible ROMK, thallium flux fluorescence; actives lie on both sides. B-score at 10 µM. 130,000 compounds, 2% hits;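 active = signal ratio slope over the read window, or its plate-corrected B-score, at least 3 SD from the plate mean, either direction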;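 note: B-score of the F/F0 ratio slope over 7 to 12 s after thallium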
PERK inhibitor = blocks human PERK kinase; Q9NZJ5; CHO PERK-DD fusion, SEAP luminescence translation reporter; inhibition, % at 5.6 µM; 220,000 compounds, 0.17% hits; AID 1416;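 active = inhibition above the mean inhibition of all tested compounds plus 3 SD, set separately per screening campaign, cut at about 2.9% in these data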;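 note: PERK kinase domain activated by AP20187 dimerizer at 100 nM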
Target sequence (Q9NZJ5 whole entry, looked up, the tested form may be a part): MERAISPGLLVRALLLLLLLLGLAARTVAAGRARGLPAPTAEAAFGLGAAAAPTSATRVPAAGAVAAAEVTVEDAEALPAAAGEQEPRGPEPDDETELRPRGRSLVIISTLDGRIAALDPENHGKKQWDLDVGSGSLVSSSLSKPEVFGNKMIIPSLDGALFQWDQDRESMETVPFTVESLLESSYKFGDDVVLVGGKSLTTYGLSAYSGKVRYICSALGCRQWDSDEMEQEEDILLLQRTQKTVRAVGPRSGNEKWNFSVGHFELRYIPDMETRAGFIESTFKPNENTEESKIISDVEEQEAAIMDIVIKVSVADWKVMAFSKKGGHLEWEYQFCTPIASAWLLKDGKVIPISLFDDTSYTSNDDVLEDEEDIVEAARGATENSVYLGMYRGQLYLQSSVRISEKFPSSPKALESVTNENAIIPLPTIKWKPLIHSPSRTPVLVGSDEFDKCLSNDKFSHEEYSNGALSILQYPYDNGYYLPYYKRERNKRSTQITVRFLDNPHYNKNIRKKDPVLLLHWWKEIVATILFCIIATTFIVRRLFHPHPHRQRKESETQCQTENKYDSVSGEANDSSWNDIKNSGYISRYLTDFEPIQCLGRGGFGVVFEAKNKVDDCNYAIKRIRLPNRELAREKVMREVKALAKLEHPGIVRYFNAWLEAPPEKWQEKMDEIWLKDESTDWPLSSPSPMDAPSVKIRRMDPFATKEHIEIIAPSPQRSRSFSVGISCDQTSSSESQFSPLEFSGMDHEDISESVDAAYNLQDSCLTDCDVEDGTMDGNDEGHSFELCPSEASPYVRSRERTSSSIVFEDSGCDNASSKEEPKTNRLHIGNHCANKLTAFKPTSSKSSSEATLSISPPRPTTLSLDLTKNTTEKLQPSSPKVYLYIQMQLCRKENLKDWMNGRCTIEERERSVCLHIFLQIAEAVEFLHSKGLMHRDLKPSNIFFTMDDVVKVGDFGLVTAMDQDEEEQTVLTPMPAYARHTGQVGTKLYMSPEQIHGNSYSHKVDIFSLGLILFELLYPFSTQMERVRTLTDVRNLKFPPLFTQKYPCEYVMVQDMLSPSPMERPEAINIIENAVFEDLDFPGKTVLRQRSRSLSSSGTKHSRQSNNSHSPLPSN
WT yeast gro inh = growth inhibition of WT yeast, mitochondrial fusion screen; inhibition, % at 10 µM; 190,000 compounds, 2.1% hits; mitochondrial fusion phenotypic screen, WT strain; AID 1362; in the data active = inhibition above about 58%; tested in S. cerevisiae
Arbovirus inh = blocks arbovirus infection; arbovirus infection cell-based antiviral screen; inhibition, % at 10 µM; 200,000 compounds, 0.37% hits; in the data active = inhibition above about 30%
Of the large screens only hits and unclear results are named; the others gave an inactive call. The list is not random: actives were taken first. Their share in the collection is about 3.3%.

Cc1cc(C)c(NC(=S)NCCCSC2CCCCC2)c(C)c1	WT yeast gro inh 75
S=C(Nc1ccccc1Oc1ccccc1)NC1CCCC1	WT yeast gro inh 68
COc1cc(NC(=O)CN2CCC(C)CC2)c(C)cc1[N+](=O)[O-]	none (no result: ROMK primary)
Cc1cccc(/C=N/NC(=O)c2ccc(Br)cc2)c1	none
O=C(Cc1cccs1)NCc1ccc(F)cc1	none
COc1ccc(N(C(=O)COc2ccc(C)cc2)S(=O)(=O)c2ccc(C)cc2)cc1	none
Cc1c(C(=O)NCCSCc2ccc(Cl)cc2Cl)cccc1[N+](=O)[O-]	WT yeast gro inh 69
O=C(NCCCN1CCCC1=O)c1ccc(Cl)c(Cl)c1	none
CC(NS(=O)(=O)c1ccc(Br)cc1)C(c1cccs1)N1CCOCC1 (centres undefined)	none
CC(C)N1C(=O)/C(=C\c2nc3ccccc3c(=O)n2-c2ccccc2)c2ccccc21	WT yeast gro inh 84
CC(C)c1ccccc1NC(=S)NCc1ccccc1F	none
CCCN1CCN(C(=O)c2cccc3c2C(=O)N(CCOC)C3)CC1	none (no result: ROMK primary)
Cc1cc(C)cc(NC(=O)COC(=O)CN=C2NS(=O)(=O)c3ccccc32)c1	none
C(=N\Nc1nc(-c2ccccc2)cs1)/c1cccs1	Arbovirus inh 35 (no result: ROMK primary)
O=C(Nc1cccc(F)c1)N(Cc1ccc(Cl)cc1)CC(O)C(F)(F)F (centres undefined)	WT yeast gro inh 71 (no result: ROMK primary)
CC(=O)N1N=C(c2cccc([N+](=O)[O-])c2)OC1c1cccc(Br)c1 (centres undefined)	WT yeast gro inh 66 (no result: ROMK primary)
Cc1cc(Cl)ccc1OCc1n[nH]c(=S)n1C1CCCCC1	WT yeast gro inh 94.4 (no result: ROMK primary)
CC(C)c1ccccc1NC(=S)NC1CCCCC1	WT yeast gro inh 71.5 (no result: ROMK primary)
O=C(CSc1nnc(-c2c[nH]c3ccccc23)o1)N(Cc1ccccc1)c1ccc(F)cc1	WT yeast gro inh 59 (no result: ROMK primary)
COc1ccc(NC(=O)COc2ccc(/C=N/NC(=O)c3cccnc3)cc2OC)cc1	none (no result: ROMK primary)
COc1ccc(/C=N/Nc2ccc(C(=O)O)cc2)cc1Br	none
O=C(COc1ccc(Cl)cc1)Nc1ncc([N+](=O)[O-])s1	Arbovirus inh 30
CC(C)Oc1ccc(C(=O)NC(Cc2c[nH]c3ccccc23)C(=O)NN)cc1 (centres undefined)	none (no result: WT yeast gro inh, Arbovirus inh)
CC(C)(C)c1ccc(-c2nnc(SCCC#N)n2C2CCCC2)cc1	WT yeast gro inh 65.9 (no result: ROMK primary)
CC(NC(=O)c1ccc(Br)cc1)c1ccc2c(c1)CCCC2 (centres undefined)	WT yeast gro inh 63
COCCCNC(=O)c1cccc(C(=O)NCCCOC)c1	WT yeast gro inh 66
CCC1Oc2ccc(C)cc2N(CC(=O)N(Cc2cccnc2)Cc2cccc(F)c2)C1=O (centres undefined)	none (no result: ROMK primary)
Cc1cccc(C2Nc3ccccc3C(=O)N2c2ccc(F)cc2)n1 (centres undefined)	none
COc1ccc(-n2nnnc2-c2cnc3cc4c(cc3c2C)OCO4)cc1	none (no result: ROMK primary)
Cc1cc(=O)oc2cc(OCC(=O)NCc3ccccn3)ccc12	none (no result: ROMK primary)
Cc1cccc(N2CCN(C(=O)c3ccncc3)CC2)c1C	none (no result: ROMK primary)
COc1ccc(CC(=O)N2CCOCC2)cc1OC	WT yeast gro inh 86.5 (no result: ROMK primary)
COc1ccc(NC(=S)NC2CCCCC2)c(OC)c1	none
O=S(=O)(Nc1ccc(-c2csc(-c3ccccc3)n2)cc1)c1ccc(F)cc1	WT yeast gro inh 92 (no result: ROMK primary)
COc1ccc(CCNc2oc(COc3ccccc3F)nc2C#N)cc1OC	none
COc1cccc(C(=O)CSc2nnnn2C)c1	none
Cn1c(=O)oc2cc(S(=O)(=O)N3CCCC(C(=O)NC4CCCc5ccccc54)C3)ccc21 (centres undefined)	none (no result: ROMK primary)
O=C(Nc1ncc(Cc2ccccc2Cl)s1)C1=NCCN1	WT yeast gro inh 73 (no result: ROMK primary)
O=C(COc1ccccc1[N+](=O)[O-])N/N=C/C=C/c1ccco1	WT yeast gro inh 71
Cc1cc(C)c(S(=O)(=O)c2ccccc2)c(OC(=O)c2cc(F)c(F)cc2Cl)n1	none (no result: ROMK primary)
O=C(/C=C/c1ccc(Cl)cc1Cl)NCCSc1ccccc1	WT yeast gro inh 63.9
COc1ccc(NS(=O)(=O)c2cc(NC(=O)/C=C/c3cccs3)ccc2N2CCOCC2)cc1	Arbovirus inh 64
CCn1c(CNC(=O)c2ccccc2)nc2ccccc21	none (no result: ROMK primary, WT yeast gro inh, Arbovirus inh)
COc1ccc(Cn2c(C)c(C)c(C#N)c2NC(=O)Nc2cccc(C)c2)cc1	Arbovirus inh 52 (no result: ROMK primary)
CN(Cc1ccccc1NC(=O)c1ccc(S(=O)(=O)N(C)C)cc1)C1CCCCC1	Arbovirus inh 47
CCn1nnnc1NC(=O)c1cc(Cl)c(OC)c(Cl)c1	none
C=CCn1cc(C(=O)OCC)c(=O)c2cc(F)c(F)cc21	none (no result: WT yeast gro inh, Arbovirus inh)
O=C(NNc1nc2ccccc2s1)C1CC1	PERK inhibitor 3.6
CC(C)(C)C1CCc2c(sc(NC(=O)c3cccs3)c2C(=O)N2CCCCC2)C1 (centres undefined)	WT yeast gro inh 62 (no result: ROMK primary)
Cc1ccccc1C(=O)Nc1ccc(C(=O)N/N=C/c2ccncc2)cc1	none
S=C1NCCc2ccccc2C1c1ccccc1Cl (centres undefined)	WT yeast gro inh 62
Cc1ccc(NC(=O)CSc2nnc3n2CCCCC3)cc1	none (no result: ROMK primary)
Cc1ccc(NC(=S)Nc2cccc3cnccc23)cc1	none
CC(C)C1OC(c2cccc(NC(=O)c3cccs3)c2)OCC1(C)C (centres undefined)	WT yeast gro inh 69
Fc1ccc(-c2csc(-c3ccncc3)n2)cc1	none
O=C(NNC(=O)c1cccnc1)Nc1ccc(Cl)c(Cl)c1	none (no result: ROMK primary)
COc1ccc(N2C(=O)[C@@H]3[C@H](C2=O)[C@H]2c4ccccc4C=CN2[C@@H]3C(C)=O)cc1	ROMK primary -3.6
COc1ccc(-c2nc3n(c(=O)c2C#N)CCCS3)cc1	WT yeast gro inh 75
c1ccc(Nc2nc(-c3cccs3)cs2)nc1	none (no result: ROMK primary)
O=C(c1cc(-c2ccccc2)nc2ccccc12)N1CCCc2ccccc21	WT yeast gro inh 63
Cc1ccc(S(=O)(=O)Oc2ccc(C)cc2/C=N/N=C2\NC(=O)C(C)S2)cc1 (centres undefined)	Arbovirus inh 30
N#Cc1c(N)nc2c(c1-c1ccc3c(c1)OCO3)CCc1ccccc1-2	WT yeast gro inh 62
CSc1nsc(SCC(=O)Nc2ccc3c(c2)OCCO3)n1	PERK inhibitor 3.1
C/C(=N\NC(=S)NCc1ccccc1)c1ccc(Br)cc1	WT yeast gro inh 71
CCNC(=O)NC(=O)C(C)Sc1nc2cc(C(=O)OC)ccc2c(=O)n1-c1ccccc1 (centres undefined)	Arbovirus inh 43 (no result: ROMK primary)
CCOC(CNC(=O)c1ccc2c(c1)ncn2-c1ccc(F)c(F)c1)OCC	none
CCNc1nc2nonc2nc1NCC	none
COCCn1c(N)c(C(=O)NCC2CCCO2)c2nc3ccccc3nc21 (centres undefined)	none
COc1ccc(Nc2nc3c([nH]2)c(=O)[nH]c(=O)n3C)cc1	none
COc1ccc(NS(=O)(=O)c2cc(N/C(=N\S(=O)(=O)c3ccccc3)c3ccc(F)cc3)ccc2Cl)cc1	none (no result: ROMK primary)
Cc1cc2c3c(c1)C1(SCC(=O)N1c1ccc(F)cc1)C(=O)N3C(C)(C)CC2C (centres undefined)	WT yeast gro inh 62.8
Cc1ccc(Cl)cc1NC(=O)c1cc2ccccc2cc1O	none (no result: ROMK primary, WT yeast gro inh, Arbovirus inh)
COc1ccccc1C1C=C(c2ccc(Cl)cc2)Nc2nc(N3C(=O)CCC3=O)nn21 (centres undefined)	ROMK primary -6
O=C(Nc1cc(S(=O)(=O)N2CCOCC2)ccc1O)c1ccc(NS(=O)(=O)c2ccc(Cl)s2)cc1	none
